# Compounds with a hit are over-represented: about 1.1% of the library has one in this group of screens.
# HTR5A ag ctr – HTR5A agonists in luminescence cell assay, primary screen, counter-screen for OPRM1-OPRD1 heterodimer agonist project, full-deck HTS; cell-based; 5-hydroxytryptamine receptor 5A (Homo sapiens), P47898; activation, % at 9.3 µM; AID 504692, 2011; 0.61% of 340,000 active; in the data active = activation mostly above about 9.5%, no sharp cut-off; inactive = mostly below about 7.6%;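 also: 0% = cells with vehicle only and 100% = reference agonist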
# HTR5A inv ag – HTR5A inverse agonists in luminescence cell assay, primary screen, counter-screen for OPRM1-OPRD1 heterodimer inverse agonist project, full-deck HTS; 5-hydroxytryptamine receptor 5A (Homo sapiens), P47898; HTR5A cell line, inverse agonism; inhibition, % at 9.3 µM; 0.083% of 340,000 active; AID 504634, 2011; in the data active = inhibition mostly above about 23%, no sharp cut-off; inactive = mostly below about 18%;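 also: 0% = cells with DMSO and 100% = no-cell wells with DMSO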
# OPRM1-OPRD1 ag – agonists of OPRM1-OPRD1 heterodimerization, primary screen, cell-based, luminescence. cells. activation, % at 9.3 µM. AID 504326, 2011. 0.3% of 340,000 active. Mu-type opioid receptor (Homo sapiens) + Delta-type opioid receptor (Homo sapiens), …; in the data active = activation above about 18%;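 also: 0% = vehicle-treated cells and 100% = reference agonist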
# Target sequence (P35372 whole entry, looked up): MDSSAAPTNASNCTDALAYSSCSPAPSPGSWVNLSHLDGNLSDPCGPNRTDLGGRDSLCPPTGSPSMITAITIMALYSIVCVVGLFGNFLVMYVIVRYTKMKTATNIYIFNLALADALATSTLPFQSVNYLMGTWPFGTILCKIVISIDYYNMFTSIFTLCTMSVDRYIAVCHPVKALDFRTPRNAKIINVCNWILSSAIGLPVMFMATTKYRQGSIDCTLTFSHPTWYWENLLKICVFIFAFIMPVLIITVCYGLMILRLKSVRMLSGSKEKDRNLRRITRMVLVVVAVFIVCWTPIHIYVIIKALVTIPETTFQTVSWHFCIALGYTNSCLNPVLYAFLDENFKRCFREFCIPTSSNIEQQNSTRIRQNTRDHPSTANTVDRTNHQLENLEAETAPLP
# Target sequence (P41143 whole entry, looked up): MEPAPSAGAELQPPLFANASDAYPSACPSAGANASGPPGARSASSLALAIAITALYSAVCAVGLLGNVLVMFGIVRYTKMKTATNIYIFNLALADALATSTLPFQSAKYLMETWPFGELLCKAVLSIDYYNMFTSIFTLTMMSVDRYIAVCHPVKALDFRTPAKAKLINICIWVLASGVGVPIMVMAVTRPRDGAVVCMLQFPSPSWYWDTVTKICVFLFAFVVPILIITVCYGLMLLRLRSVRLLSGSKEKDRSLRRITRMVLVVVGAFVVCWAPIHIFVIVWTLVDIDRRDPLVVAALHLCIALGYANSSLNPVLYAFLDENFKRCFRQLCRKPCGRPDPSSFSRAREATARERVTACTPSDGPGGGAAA
# OPRM1-OPRD1 inv – inverse agonists of MOR-DOR heterodimerization, primary screen, cell-based, luminescence | 0.21% of 340,000 active | cell-based MOR-DOR heterodimer luminescence, inverse agonism | inhibition, % at 9.3 µM | Mu-type opioid receptor (Homo sapiens) + Delta-type opioid receptor (Homo sapiens), …; in the data active = inhibition above about 22%, passing the limit was not always enough;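 also: 0% = cells with DMSO and 100% = wells without cells with DMSO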
# OPRM1-D1 inv cf – inverse agonists of MOR-DOR heterodimerization, confirmation, cell-based, luminescence; cells expressing OPRM1/OPRD1 heterodimer; 20% of 580 active; inhibition, % at 9.3 µM; shares compounds with OPRM1-OPRD1 inv; in the data active = inhibition above about 32%;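 also: 0% = cells with DMSO and 100% = wells lacking cells with DMSO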
# HTR5A inv ctr2 – HTR5A inverse agonists, counter-screen for OPRM1-OPRD1 inverse agonist project, cell-based, luminescence; 580 tested, under 10 active; shares compounds with OPRM1-OPRD1 inv; inhibition, % at 9.3 µM; HTR5A-expressing cells, inverse agonism; call rule not given here;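 also: 0% = cells with DMSO and 100% = no-cell wells with DMSO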
# An asterisk follows results filed as active; i = inactive; . = no result shown.
SMILES,HTR5A ag ctr,HTR5A inv ag,OPRM1-OPRD1 ag,OPRM1-OPRD1 inv,OPRM1-D1 inv cf,HTR5A inv ctr2
Cc1ccc2c(c1)C(=O)C(=O)N2CCOc1ccccc1,-1.6,4.8,-7.6,37.7*,-5.6,-1.3
Cc1cccc(C)c1OCC(O)CNC(C)c1ccccc1 (stereo not given),5.2,-20.3,3.0,-16.8,.,.
CC1CN(C(=O)COC(=O)/C=C/c2ccc(C(F)(F)F)cc2)CC(C)O1 (stereo not given),6.8,-16.8,-1.4,6.0,.,.
NNc1nc(-c2ccccc2)cc(-c2ccc(Br)cc2)n1,-10.7,-18.2,-14.0,69.8*,78.3*,25.4
CCOc1ccc(N=C2C(=O)Nc3ccc(C)c(Br)c32)cc1,-4.2,16.6,-9.6,53.4*,83.4*,10.8
Cc1cc(/C=C2\SC(=S)N(C)C2=O)c(C)n1-c1ccccc1O,0.7,-2.0,13.5,-71.9,.,.
COc1ccc(NC(=S)Nc2nc(CC(=O)Nc3ccccc3OC)cs2)cc1,-1.4,25.6,-7.2,36.1*,-11.0,11.4
O=C(Nc1ccc(Cl)cc1)C(Cl)C(=O)c1ccccc1 (stereo not given),-2.8,7.6,-6.9,36.5*,-384.8,-3.1
Cc1ccc(-c2n[nH]c(=S)n2C)cc1Cl,-6.6,18.6*,-6.4,32.6*,2.5,11.6
CCCCN(CCCC)CCNC(=O)c1cn(CC)c2ccc(S(=O)(=O)N3CCc4ccccc4C3)cc2c1=O,3.3,5.8,-4.1,21.0,.,.
Cn1nnc(NC(=S)NC(=O)c2cccc3ccccc23)n1,-1.1,4.7,-7.7,40.8*,9.3,3.4
C[N+](C)(C)CCC(=O)N1C/C(=C/c2ccccc2)C(=O)/C(=C\c2ccccc2)C1,1.4,-5.2,-2.2,9.7,.,.
COc1ccc(C(CNC(=O)c2cccc(S(=O)(=O)N3CCc4ccccc43)c2)N(C)C)cc1 (stereo not given),-1.1,4.0,-1.4,7.2,.,.
COc1ccc(CNC(=O)Cc2cccs2)cc1,-2.2,-3.3,-1.2,6.3,.,.
Cc1cc(C)nc(-n2nc(C)c(C3(O)C(=O)Nc4ccc(F)cc43)c2N)n1 (stereo not given),-9.7,17.1,-13.6,62.0*,52.6*,7.6
O=c1[nH]c(-c2ccccn2)nc2sc(-c3ccccc3)cc12,2.1,-6.1,-6.4,33.0*,6.1,1.8
C/C(=N/NC(=O)CC1N=C(Cc2ccccc2)NNC1=O)c1cccnc1 (stereo not given),-3.6,9.8,2.1,-11.0,.,.
O=C1CSC(=S)N1N=Cc1ccc(Cl)s1,1.5,-5.7,0.8,-3.4,.,.
FC(F)(F)c1nc2ccccc2n2c(-c3ccc(Cl)cc3)nnc12,-4.3,9.3,-6.6,30.6*,14.2,4.1
CCn1c(SCC(=O)NCC2CCCO2)nc2c([nH]c3ccccc32)c1=O (stereo not given),1.1,8.0,0.2,-0.6,.,.
Cc1nc2c(cnn2CCO)c(=O)[nH]1,-3.1,12.9,-1.9,10.2,.,.
O=C(O)CC(Cc1ccc(Br)cc1)C(=O)Nc1ccccc1 (stereo not given),-0.2,0.6,-1.0,4.5,.,.
CN1CCc2c(sc3c2c(=O)n(-c2ccc(Cl)cc2)c2nncn32)C1,-2.3,-1.8,-0.1,0.7,.,.
COC(=O)c1ccc(NC(=S)NC(=O)c2cccnc2)cc1,-7.2,-4.1,-5.5,28.2*,15.9,4.0
CN(Cc1ccccc1F)C(=O)c1ccc(NC(=O)CC2SC(N3CCCCC3)=NC2=O)cc1 (stereo not given),-1.2,-12.8,-3.4,13.3,.,.
SMILES,HTR5A ag ctr,HTR5A inv ag,OPRM1-OPRD1 ag,OPRM1-OPRD1 inv,OPRM1-D1 inv cf,HTR5A inv ctr2
Cc1cnn(CCC(=O)NNC(=S)Nc2ccc(F)cc2)c1,-2.9,7.6,-5.5,31.1*,40.4*,0.7
CNS(=O)(=O)c1cccc(C(=O)OCC(=O)c2cc3ccccc3o2)c1,-14.7,37.4*,-16.7,76.5*,-282.2,6.4
O=C(O)c1[nH]c2ccccc2c1C(c1cc(Br)ccc1O)c1c(C(=O)O)[nH]c2ccccc12,2.9,-10.9,-2.8,13.6,.,.
CC(C)c1ccc(NC(=O)Cn2nnc(C(=O)NCc3ccco3)c2N)cc1,4.0,-23.6,1.1,-5.8,.,.
CC(=O)Nc1ccccc1C(=O)C(=O)O,-2.9,7.4,-6.5,36.6*,-5.7,-3.6
CC(=O)Nc1sc(N/N=C/c2ccc(O)cc2)nc1-c1ccc(C)cc1,0.1,-0.3,-0.8,4.4,.,.
O=C(Cn1c(=O)n(CC(=O)N2CCCCC2)c(=O)c2sccc21)NCc1ccccc1,1.5,-20.2,-1.2,6.8,.,.
Cc1ccc2c(c1Br)/C(=N/N1C(=O)c3ccccc3C1=O)C(=O)N2,-2.9,-1.5,-11.0,65.3*,-33.8,-21.2
CCCc1nc(SCC(=O)NNC(=O)c2ccc(OC)cc2)c2ccccc2n1,-0.7,1.9,-2.6,13.4,.,.
CSc1ccccc1NC(=O)CN(C)CC(=O)Nc1c(F)cccc1F,-0.8,2.8,-3.3,17.4,.,.
CCOC(=O)C1=C(C)N(C)C(C)=C(C(=O)OCC)C1c1ccsc1,-2.1,5.8,3.3,-15.9,.,.
C=CCn1c(N)c(C(=O)OCCC)c2nc3ccccc3nc21,0.8,-3.0,-9.0,48.5*,-21.7,-93.8
O=C(COC(=O)c1cccnc1)c1ccc(Cl)c(Cl)c1,-5.8,7.3,-9.6,56.9*,-149.7,-11.3
N#CC(=C1C=CC(=NO)C(Cl)=C1)c1ccc(Cl)cc1,0.2,-0.7,-2.0,8.7,.,.
S=C(NC1CC1)NC1CCCc2ccccc21 (stereo not given),-8.1,20.0,0.5,-2.4,.,.
Cc1c(C(=O)N(C)C)sc2nc(-c3ccccn3)[nH]c(=O)c12,3.4,-8.7,-3.2,16.0,.,.
OCC1OC(Oc2c[nH]c3ccccc23)C(O)C(O)C1O (stereo not given),0.9,-3.3,-10.7,57.9*,-4.9,20.5
CCN(CC)CC(=O)c1ccc(-c2ccccc2)cc1,-2.9,9.5,-10.2,54.2*,-57.6,5.0
O=C1N=C(c2ccccc2)S/C1=C\c1cccs1,-0.1,-8.4,-5.8,34.3*,-434.4,-45.4
O=C1/C(=C/c2ccccc2)Nc2ccccc21,-6.1,3.6,-6.9,35.9*,-25.3,-9.7
CCNC(=S)NNc1nnc(-c2ccccc2)c(-c2ccccc2)n1,1.8,17.4,-10.0,49.9*,28.5,7.9
